POLB inh – inhibitors of human DNA polymerase beta; 340,000 tested, 1.3% active; Pol beta primer extension/strand displacement, fluorescence kinetic; AID 485314; P06746; Potency, µM (top dose mostly 114 µM), most hits filed as inhibitors
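Values derive from four-parameter Hill fits of normalized kinetic data: reads at 0 and 10 min following addition of 50 nM substrate to 10 nM Pol beta preincubated 15 min with compound.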
Pol iota inh – DNA polymerase iota (human) inhibition. Q9UNA4. Pol iota fluorescent replication assay, 10 min. Potency, µM (highest dose often 115 µM), most hits filed as inhibitors. 390,000 tested, 1% active. AID 588590
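Fluorescent replication assay read twice, at 0 min and 10 min after adding 50 nM (final) substrate. Enzyme (10 nM) and compounds were first incubated 15 min at room temperature; enzyme-free buffer wells were negative controls.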
FEN1 inh – inhibitors of human flap endonuclease 1; AID 588795; Recombinant FEN1 flap cleavage, fluorescence, 15 min; Potency, µM (doses to about 114 µM), actives largely listed as inhibitors; 390,000 tested, 0.35% active; P39748; also: nearly all actives have a fitted effect of over 65% in size
Target sequence (P39748 whole entry, looked up): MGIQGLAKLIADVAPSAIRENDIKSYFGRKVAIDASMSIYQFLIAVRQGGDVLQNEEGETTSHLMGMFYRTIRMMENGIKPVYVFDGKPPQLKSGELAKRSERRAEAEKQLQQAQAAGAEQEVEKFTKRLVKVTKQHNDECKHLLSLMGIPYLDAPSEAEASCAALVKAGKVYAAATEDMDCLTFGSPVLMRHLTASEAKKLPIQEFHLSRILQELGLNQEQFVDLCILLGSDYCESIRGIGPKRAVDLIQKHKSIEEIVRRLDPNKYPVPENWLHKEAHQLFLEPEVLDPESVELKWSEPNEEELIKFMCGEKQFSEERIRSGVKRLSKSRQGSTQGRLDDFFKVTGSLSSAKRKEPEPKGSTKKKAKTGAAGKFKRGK
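With each library titrated from low to high concentration, compounds met 10 nM FEN1 for 15 min at room temperature before 50 nM substrate was added; readings at 0 and 15 min fed four-parameter Hill curve fits.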
TDP1 block – TDP1 (human) enzyme inhibition | recombinant TDP1, AlphaScreen DNA substrate cleavage | Potency, µM (highest dose often 130 µM), hits mostly inhibitors | 350,000 tested, 0.28% active | AID 485290; also: nearly all actives have a fitted effect of over 40% in size
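Recombinant E. coli-expressed Tdp1 (1 nM) preincubated with compound 15 min at RT, then 5'-biotin/3'-phosphotyrosine-FITC DNA substrate (15 nM) added for 5 min. AlphaScreen beads (10 ug/ml) added, 10 min RT; tyrosine-FITC cleavage read as signal loss.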
Pol eta inh – DNA polymerase eta (human) inhibition; Potency, µM (series often up to 114 µM), most hits filed as inhibitors; Q9Y253; recombinant Pol eta, fluorescent DNA replication assay; 390,000 tested, 1.2% active
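Pol eta (10 nM) was preincubated with compounds for 15 min at room temperature, after which fluorescent replication substrate (50 nM final) was added to start the reaction. Fluorescence was read kinetically at 0 and 10 min.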
Pol kappa inh – inhibitors of human DNA polymerase kappa | purified Pol kappa, fluorescent DNA synthesis assay, 10 min | Potency, µM (titrated, usually from 107 µM), actives largely listed as inhibitors | 400,000 tested, 0.53% active
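10 nM Pol kappa was preincubated with compounds for 15 min at room temperature. Reaction started with 50 nM (final) substrate. Fluorescence read kinetically at 0 and 10 min.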
Hits are given with their value; ! = not active in a repeat; [ ] = another dose, or the depositor's remark. Only some compounds are listed: those with a hit (about 2.4% of all), similar ones and a draw of the others. Calls follow the shape of the dose curve; as a rule, active = well fitted curve in the direction sought with a large enough effect; inconclusive = small, poorly fitted or top-dose-only effect, or another doubt; inactive = no such curve, though single readings can be large; an effect the other way counts as inactive or inconclusive.

Results for CNC[C@H](O)c1ccc(O)c(O)c1 ?
POLB inh: inactive; Pol iota inh: inconclusive; TDP1 block: 44.7µM!; Pol eta inh: inactive; Pol kappa inh: 7.08µM!

How did C=CCN1C(=CCO)[C@H]2C[C@H]3[C@@H]1CC[C@@]31c3ccccc3N3C=C4[C@@H]5N(/C=C/2[C@H]31)c1ccccc1[C@]51CC[C@H]2[C@H]1C[C@@H]4/C(=C/CO)N2CC=C do in these assays?
TDP1 block: inactive; Pol kappa inh: inactive[19.4 µM]

What do the screens show for `O=C(NCc1ccco1)c1ccc(Cl)c(S(=O)(=O)N2CCCC2)c1`?
Pol iota inh: 35µM; FEN1 inh: inactive; TDP1 block: inactive; Pol eta inh: inconclusive; Pol kappa inh: inactive

How did Cc1c(CC(=O)N[C@@H](C)C(=O)O)c(=O)oc2c(C)c3occ(-c4ccccc4)c3cc12 do in these assays?
POLB inh: inactive; Pol iota inh: inconclusive; FEN1 inh: inactive; Pol eta inh: inactive; Pol kappa inh: inconclusive

Results for COc1ccc[n+](CC(=O)c2ccc(F)cc2)c1 ?
Pol iota inh: inactive; FEN1 inh: inactive; Pol kappa inh: inactive

How did Cc1ccc(S(=O)(=O)Nc2ccc(-n3cnnn3)cc2)cc1 do in these assays?
POLB inh: inactive; Pol iota inh: inconclusive; FEN1 inh: inactive; TDP1 block: inactive; Pol eta inh: inactive; Pol kappa inh: inactive

What do the screens show for `Cc1ccc(-n2nc3c(N4CCC(C(=O)NCc5ccccc5C)CC4)nnc(C)c3c2C)cc1`?
POLB inh: 89µM; Pol iota inh: inconclusive; FEN1 inh: inactive; TDP1 block: inactive; Pol eta inh: 50µM; Pol kappa inh: inactive

How did CCCC(C)NC(=O)Cc1ccc(S(=O)(=O)N2CCOCC2)s1 (configuration not stated) do in these assays?
Pol iota inh: inactive; FEN1 inh: inactive; TDP1 block: inactive; Pol eta inh: inactive; Pol kappa inh: inactive

What do the screens show for `O=C(O)c1cccc(NC(=O)c2ccc(N3C(=O)c4ccc(C(=O)Nc5cccc(C(=O)O)c5)cc4C3=O)cc2)c1`?
POLB inh: inactive; Pol iota inh: inactive; FEN1 inh: inactive; TDP1 block: inactive; Pol eta inh: inactive; Pol kappa inh: inactive

How did O=C1CC(c2ccccc2)=NN1c1nc(-c2ccccc2)cs1 do in these assays?
POLB inh: 31.6µM; Pol iota inh: 20µM; FEN1 inh: inconclusive; TDP1 block: inactive; Pol eta inh: inactive; Pol kappa inh: 39.8µM

What do the screens show for `COc1ccccc1C(=O)NCC(=O)N/N=C/c1cc(Br)ccc1OC(=O)/C=C\c1ccco1`?
POLB inh: inactive; Pol iota inh: inconclusive; FEN1 inh: inconclusive; TDP1 block: inactive; Pol eta inh: inactive; Pol kappa inh: 32µM

How did C=CCN1C(=O)/C(=C/c2ccc(-c3ccc(F)cc3)o2)SC1=S do in these assays?
POLB inh: 10µM; Pol iota inh: inactive; FEN1 inh: inactive; Pol eta inh: inactive; Pol kappa inh: inactive

How did O=Cc1ccc(CS)cc1 do in these assays?
Pol iota inh: inactive; FEN1 inh: inactive; Pol kappa inh: inactive

What do the screens show for `O=C(N/N=C/C=C/c1ccco1)c1cnccn1`?
POLB inh: inactive; Pol iota inh: inconclusive; FEN1 inh: inactive; TDP1 block: inactive; Pol eta inh: inconclusive; Pol kappa inh: inactive

Results for Cc1ccc(S(=O)(=O)NCC(=O)N(CC(=O)NCC2CCCO2)Cc2ccccc2)cc1 (configuration not stated) ?
POLB inh: inactive; Pol iota inh: inactive; FEN1 inh: inactive; TDP1 block: inactive; Pol eta inh: inactive; Pol kappa inh: inactive

What do the screens show for `COc1cc2nc(NC3CCN(Cc4ccccc4)CC3)nc(N3CCCN(C)CC3)c2cc1OC`?
Pol iota inh: inactive; FEN1 inh: inconclusive; Pol kappa inh: inactive

How did c1nc(SSc2ncc3n[nH]nc3n2)nc2n[nH]nc12 do in these assays?
Pol iota inh: inconclusive; FEN1 inh: inconclusive; Pol kappa inh: inactive

How did CC(=O)c1nn(-c2ccc(Cl)cc2)c(=O)[nH]c1=O do in these assays?
POLB inh: inactive; Pol iota inh: inactive; FEN1 inh: inactive; Pol eta inh: inactive; Pol kappa inh: inactive

How did Cc1ccc(C)c(SCC(=O)Nc2ccc(S(=O)(=O)Nc3ncccn3)cc2)c1 do in these assays?
POLB inh: inconclusive; Pol iota inh: inconclusive; FEN1 inh: inactive; TDP1 block: inactive; Pol eta inh: 50µM; Pol kappa inh: inactive

What do the screens show for `COc1ccc2c(c1)c(=O)oc1cc(O)ccc12`?
POLB inh: inactive; Pol iota inh: inactive; FEN1 inh: inactive; TDP1 block: inactive; Pol eta inh: inactive; Pol kappa inh: inactive

How did CCOC(=O)N1CCc2c(sc3c2c(=O)n(CCc2ccccc2)c(=O)n3CC(=O)Nc2ccccc2C)C1 do in these assays?
POLB inh: inactive; Pol iota inh: inactive; FEN1 inh: inactive; TDP1 block: inactive; Pol eta inh: inactive; Pol kappa inh: inactive

How did COc1cc(OC)c(N(C)C(=O)c2sc3nc4n(c(=O)c3c2C)CCCC4)cc1Cl do in these assays?
POLB inh: 89µM; Pol iota inh: inactive; FEN1 inh: inactive; TDP1 block: inactive; Pol eta inh: inactive; Pol kappa inh: inactive

Results for CC(C)(C)c1nnc(N/N=C/c2ccc(Br)cc2)n(N)c1=O ?
POLB inh: inactive; Pol iota inh: inactive; FEN1 inh: inactive; TDP1 block: inactive; Pol eta inh: inactive; Pol kappa inh: inactive

How did CCCCCc1c2c(cc(O)c1C(=O)O)OC(=O)c1cc(C(=O)CCCC)c(OC)cc1O2 do in these assays?
Pol iota inh: inconclusive; FEN1 inh: inconclusive; TDP1 block: inactive; Pol eta inh: 79.4µM; Pol kappa inh: inactive

What do the screens show for `COc1cc(/C=N/Nc2ccc(Cl)c(C(=O)O)c2)ccc1OC(=O)c1ccc(F)cc1`?
POLB inh: inactive; Pol iota inh: inconclusive; FEN1 inh: inconclusive; TDP1 block: inactive; Pol eta inh: 79.4µM; Pol kappa inh: inactive

How did COc1ccc(NC(C)=O)cc1S(=O)(=O)N1CCN(Cc2cccs2)CC1 do in these assays?
Pol iota inh: inconclusive; FEN1 inh: inactive; TDP1 block: inconclusive; Pol eta inh: 25µM; Pol kappa inh: inactive

Results for N#Cc1ccc(Cl)cc1NC(=O)CSc1nc2nc(-c3cccs3)cc(C(F)(F)F)c2c(=O)[nH]1 ?
POLB inh: inactive; TDP1 block: inactive

Results for CC1CCCN(CCCNC(=O)c2cc3c(Cl)nc4ccccc4c3s2)C1 (configuration not stated) ?
POLB inh: inactive; Pol iota inh: inactive; FEN1 inh: 50.1µM; TDP1 block: inactive; Pol eta inh: inactive; Pol kappa inh: inactive

Results for CCN(CC)c1ccc(/C=C/c2ccc3ccc(OC)cc3[n+]2CC)cc1 ?
POLB inh: inactive; Pol iota inh: inconclusive; FEN1 inh: 35µM; Pol eta inh: inactive; Pol kappa inh: inactive

How did O=C(Nc1cccc([N+](=O)[O-])c1)c1ccc2c(c1)C(=O)N(c1ccccn1)C2=O do in these assays?
POLB inh: 45µM; Pol iota inh: inactive; FEN1 inh: inactive; TDP1 block: inactive; Pol eta inh: inactive; Pol kappa inh: inactive

What do the screens show for `Cc1ccc(C)c(NS(=O)(=O)c2ccc(NC(=O)CSc3ccc(Cl)cc3)cc2)c1`?
POLB inh: inactive; Pol iota inh: inactive; FEN1 inh: inactive; TDP1 block: inactive; Pol eta inh: inactive; Pol kappa inh: inactive

Results for COc1ccc(C(=O)Nc2cccc(NC(=O)c3ccc(OC)c(OC)c3)n2)cc1OC ?
POLB inh: 22µM; Pol iota inh: inconclusive; FEN1 inh: inactive; Pol eta inh: inactive; Pol kappa inh: inactive

What do the screens show for `CN(CCCC1CCCC1)C(=O)c1cc(COc2c(F)cccc2F)on1`?
POLB inh: inconclusive; Pol iota inh: inconclusive; FEN1 inh: inconclusive; TDP1 block: 79.4µM; Pol eta inh: inactive; Pol kappa inh: inconclusive

What do the screens show for `COc1ccc(NC(=O)/C=C/c2ccc(Br)o2)cn1`?
POLB inh: 11µM; Pol iota inh: 16µM; FEN1 inh: inactive; TDP1 block: 20µM; Pol eta inh: 50µM; Pol kappa inh: 79µM

High-throughput results (PubChem BioAssay)
